Test results from PubChem BioAssay (EPA / NIEHS).
Values joined by “and” are separate entries in the source; they are usually repeats but may differ in a detail not shown here. Equal entries are not always repeated. Inconclusive results are not listed. Where a structure was tested more than once in an assay, its records may differ in their call. Active and inactive are the calls of the source. The calls were made as follows: active = hit-call score of the fitted dose curve at least 0.9, where 1 is the maximum; inconclusive = response in the unintended direction; inactive = score below 0.9.

Assays:
[1] = read-out: HMG-CoA synthase (HMGCS2), HMGCS2 (gene 3158); assay: CLD_HMGCS2_6hr: CellzDirect (CLD) Gene Expression Assay for HMG-CoA synthase (HMGCS2) at 6 hours (AID 2283682);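 also: actives raise HMGCS2 transcript above the 0.2% DMSO vehicle baseline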
In short: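 HMGCS2 transcript induction read by quantitative nuclease protection with chemiluminescence, 6 h after dosing of primary human hepatocytes. Baseline was 0.2% DMSO vehicle; phase-contrast morphology gave a yes/no cytotoxicity annotation.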

[2] = read-out: Broad substrate specificity ATP-binding cassette transporter ABCG2 (Homo sapiens) (UniProt Q9UNQ0); assay: CLD_ABCG2_24hr: CellzDirect (CLD) Gene Expression Assay for ABC Transporter (ABCG2) at 24 hours (AID 2283685)
In short: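 ABCG2 mRNA induction, read as gain of chemiluminescent signal over 0.2% DMSO, was measured by quantitative nuclease protection at 24 h. Cultured human liver hepatocytes were given fresh dosing solutions of test chemicals at several concentrations each day.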

[3] = read-out: Glyceraldehyde-3-phosphate dehydrogenase (Homo sapiens) (UniProt P04406); assay: CLD_GAPDH_24hr: CellzDirect (CLD) Gene Expression Assay for Baseline Control (Glyceraldehyde 3-phosphate dehydrogenase) at 24 hours (AID 2283692)
In short: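 GAPDH baseline-control readout: qNPA chemiluminescent mRNA signal in human primary hepatocytes harvested 24 h after daily dosing, normalised to 0.2% DMSO with positive fitting direction; cytotoxicity annotated by phase-contrast morphology.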

[4] = read-out: Cytochrome P450 2B6 (Homo sapiens) (UniProt P20813); assay: CLD_CYP2B6_24hr: CellzDirect (CLD) Gene Expression Assay for xenobiotic metabolism (CYP2B6) at 24 hours (AID 2283686)
In short: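 qNPA chemiluminescent measurement of mRNA at 24 hours in human primary hepatocyte cultures from two donor preparations, with daily fresh dosing and 0.2% DMSO vehicle as baseline. Morphology-based cytotoxicity flagged yes/no.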

[5] = read-out: Cytochrome P450 2C19 (Homo sapiens) (UniProt P33261); assay: CLD_CYP2C19_24hr: CellzDirect (CLD) Gene Expression Assay for xenobiotic metabolism (CYP2C19) at 24 hours (AID 2283687);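 also: activity means mRNA induction above DMSO vehicle baseline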
In short: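 CYP2C19 mRNA was quantified by qNPA chemiluminescence after 24 h of daily dosing of cultured human primary hepatocytes from two donors; vehicle was 0.2% DMSO, and increases over DMSO baseline were fitted.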

[6] = read-out: Cytochrome P450 2C9 (Homo sapiens) (UniProt P11712); assay: CLD_CYP2C9_24hr: CellzDirect (CLD) Gene Expression Assay for xenobiotic metabolism (CYP2C9) at 24 hours (AID 2283688)
In short: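 Induction of CYP2C9 mRNA was quantified by quantitative nuclease protection assay (chemiluminescence), gain of signal versus 0.2% DMSO vehicle, 24 h after dosing. Human primary hepatocytes (two donors) received fresh chemical daily at multiple concentrations; morphology-based cytotoxicity flagged yes/no.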

[7] = read-out: ABC Transporter (ABCB1), ABCB1 (gene 5243); assay: CLD_ABCB1_24hr: CellzDirect (CLD) Gene Expression Assay for ABC Transporter (ABCB1) at 24 hours (AID 2283684)
In short: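 ABCB1 mRNA induction versus 0.2% DMSO vehicle was read by qNPA chemiluminescence at 24 h. Cultured human hepatocytes from two donor preparations received daily fresh dosing, and phase-contrast cytotoxicity calls were annotated alongside the data.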

[8] = read-out: HMG-CoA synthase (HMGCS2), HMGCS2 (gene 3158); assay: CLD_HMGCS2_24hr: CellzDirect (CLD) Gene Expression Assay for HMG-CoA synthase (HMGCS2) at 24 hours (AID 2283691)
In short: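 qNPA with S1 nuclease digestion and chemiluminescent detection gave HMGCS2 transcript levels, fitted upward against 0.2% DMSO vehicle. Cultured human hepatocytes (two donors) received fresh compound daily and were harvested at 24 h; phase-contrast morphology flagged cytotoxicity.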

[9] = read-out: xenobiotic metabolism (CYP1A2), CYP1A2 (gene 1544); assay: CLD_CYP1A2_24hr: CellzDirect (CLD) Gene Expression Assay for xenobiotic metabolism (CYP1A2) at 24 hours (AID 2283683)
In short: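 CYP1A2 mRNA induction measured by quantitative nuclease protection (chemiluminescent) in human primary hepatocytes 24 h after multi-concentration chemical dosing with daily fresh solutions. DMSO (0.2%) baseline; positive-direction fitting; morphology-based cytotoxicity noted.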

Chain of Glyceraldehyde-3-phosphate dehydrogenase (Homo sapiens) (P04406 whole entry, looked up): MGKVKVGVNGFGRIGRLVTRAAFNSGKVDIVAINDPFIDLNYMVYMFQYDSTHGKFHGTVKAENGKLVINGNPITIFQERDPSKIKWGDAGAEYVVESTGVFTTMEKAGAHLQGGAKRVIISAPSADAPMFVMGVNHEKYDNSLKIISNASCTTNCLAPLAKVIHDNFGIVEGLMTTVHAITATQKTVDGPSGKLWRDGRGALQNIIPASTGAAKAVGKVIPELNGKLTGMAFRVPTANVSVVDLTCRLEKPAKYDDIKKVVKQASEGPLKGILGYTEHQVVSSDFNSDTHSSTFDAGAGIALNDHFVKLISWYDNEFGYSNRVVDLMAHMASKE
Chain of Broad substrate specificity ATP-binding cassette transporter ABCG2 (Homo sapiens) (Q9UNQ0 whole entry, looked up): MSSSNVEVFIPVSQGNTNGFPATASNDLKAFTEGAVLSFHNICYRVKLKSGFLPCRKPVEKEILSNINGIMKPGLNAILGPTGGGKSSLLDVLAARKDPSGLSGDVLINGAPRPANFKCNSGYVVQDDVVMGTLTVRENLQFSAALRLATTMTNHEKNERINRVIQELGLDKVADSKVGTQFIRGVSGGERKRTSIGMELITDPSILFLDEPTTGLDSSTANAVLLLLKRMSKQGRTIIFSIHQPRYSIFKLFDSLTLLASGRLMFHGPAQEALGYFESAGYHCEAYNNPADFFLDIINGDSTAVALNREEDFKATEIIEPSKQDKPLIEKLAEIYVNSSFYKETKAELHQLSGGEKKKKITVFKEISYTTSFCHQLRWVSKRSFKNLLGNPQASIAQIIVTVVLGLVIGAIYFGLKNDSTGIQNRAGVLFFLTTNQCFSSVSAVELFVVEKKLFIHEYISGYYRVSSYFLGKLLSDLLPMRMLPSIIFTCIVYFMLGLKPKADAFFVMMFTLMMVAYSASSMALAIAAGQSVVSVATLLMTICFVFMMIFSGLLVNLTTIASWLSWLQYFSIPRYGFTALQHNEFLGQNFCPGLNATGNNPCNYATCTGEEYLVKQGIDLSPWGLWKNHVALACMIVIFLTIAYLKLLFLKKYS
Chain of Cytochrome P450 2C19 (Homo sapiens) (P33261 whole entry, looked up): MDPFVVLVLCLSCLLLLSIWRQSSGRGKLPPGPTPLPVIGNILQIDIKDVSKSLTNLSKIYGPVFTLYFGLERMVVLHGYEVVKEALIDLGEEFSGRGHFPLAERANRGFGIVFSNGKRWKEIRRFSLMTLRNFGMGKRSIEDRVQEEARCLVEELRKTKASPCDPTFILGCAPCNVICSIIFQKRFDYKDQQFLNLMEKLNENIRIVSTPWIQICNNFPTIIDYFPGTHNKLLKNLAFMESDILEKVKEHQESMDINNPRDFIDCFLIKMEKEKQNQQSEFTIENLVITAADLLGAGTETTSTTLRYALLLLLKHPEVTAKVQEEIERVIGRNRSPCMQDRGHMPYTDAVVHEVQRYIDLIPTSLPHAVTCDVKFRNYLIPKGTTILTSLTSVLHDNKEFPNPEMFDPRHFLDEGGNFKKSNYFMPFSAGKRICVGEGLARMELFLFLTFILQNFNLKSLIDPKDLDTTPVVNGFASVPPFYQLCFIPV

CN(C)C(=S)SSC(=S)N(C)C
outcome [1]: inactive | outcome [2]: inactive | outcome [3]: inactive

COc1nc(C)nc(NC(=O)NS(=O)(=O)c2ccccc2Cl)n1
outcome [1]: inactive | outcome [2]: inactive | outcome [4]: inactive | outcome [5]: inactive | outcome [6]: inactive | outcome [3]: inactive

C#CCOS(=O)OC1CCCCC1Oc1ccc(C(C)(C)C)cc1 (centres undefined)
outcome [1]: inactive | outcome [7]: inactive | outcome [2]: inactive | AC50 [4]: 3.2 µM (active) | outcome [6]: inactive

N#Cc1nn(-c2c(Cl)cc(C(F)(F)F)cc2Cl)c(N)c1S(=O)C(F)(F)F (centres undefined)
outcome [1]: inactive | outcome [2]: inactive | AC50 [4]: 1.9 µM (active)

O=C(O)c1nc(Cl)ccc1Cl
AC50 [1]: 1.89 µM (active) | outcome [4]: inactive | outcome [5]: inactive | outcome [8]: inactive

CCON=C(CC)C1=C(O)CC(c2c(C)cc(C)cc2C)CC1=O (centres undefined)
outcome [1]: inactive | outcome [9]: inactive | outcome [2]: inactive | outcome [4]: inactive | outcome [5]: inactive | outcome [6]: inactive | outcome [8]: inactive | outcome [3]: inactive

CCOC(=O)CC(SP(=S)(OC)OC)C(=O)OCC (centres undefined)
outcome [1]: inactive | outcome [2]: inactive | outcome [4]: inactive | outcome [5]: inactive | outcome [6]: inactive | outcome [8]: inactive

CCc1nn(C)c(C(=O)NCc2ccc(C(C)(C)C)cc2)c1Cl
outcome [1]: inactive | outcome [2]: inactive | outcome [4]: inactive

CCOc1cc(Oc2ccc(C(F)(F)F)cc2Cl)ccc1[N+](=O)[O-]
outcome [1]: inactive | outcome [4]: inactive

COC(=O)N(OC)c1ccccc1COc1ccn(-c2ccc(Cl)cc2)n1
outcome [1]: inactive | outcome [2]: inactive | outcome [4]: inactive | outcome [5]: inactive | outcome [6]: inactive

Cc1ccc(-c2c(Cl)nc(C#N)n2S(=O)(=O)N(C)C)cc1
outcome [1]: inactive | outcome [2]: inactive | outcome [3]: inactive

COC(=O)C(C)Oc1ccc(Oc2ccc(Cl)cc2Cl)cc1 (centres undefined)
outcome [1]: inactive | outcome [2]: inactive | AC50 [4]: 20 µM (active) and 34.6 µM (active) | outcome [4]: inactive | outcome [5]: inactive | outcome [6]: inactive | outcome [8]: inactive | outcome [3]: inactive

CO/C=C(/C(=O)OC)c1ccccc1Oc1cc(Oc2ccccc2C#N)ncn1
outcome [2]: inactive | AC50 [4]: 7.02 µM (active) | outcome [5]: inactive | outcome [6]: inactive

CCNc1nc(Cl)nc(NCC)n1
AC50 [4]: 9.74 µM (active) | outcome [6]: inactive

CCCCNC(=O)n1c(NC(=O)OC)nc2ccccc21
outcome [2]: inactive | outcome [4]: inactive | outcome [5]: inactive | outcome [3]: inactive

C=CC1(C)OC(=O)N(c2cc(Cl)cc(Cl)c2)C1=O (centres undefined)
outcome [2]: inactive | AC50 [4]: 7.15 µM (active) | outcome [5]: inactive | outcome [6]: inactive | outcome [8]: inactive | outcome [3]: inactive

N#Cc1cc(Br)c(O)c(Br)c1
outcome [1]: inactive | outcome [3]: inactive
